Experimental data published in PMC4336329 (PLoS ONE, 2015).
In all, about 310,000 compounds went through this assay and about 14,000 (4.5%) showed an effect of 50% or more. The effect is printed as a negative number. What follows is part of a selection rich in strong results, with near analogues and random picks from the rest.

These compounds were tested against human ether-à-go-go-related gene (hERG) potassium channel (human, UniProt Q12809) (assay: primary screen, population patch clamp on CHO cells stably expressing hERG; higher = less effect of the substance).
Chain of human ether-à-go-go-related gene (hERG) potassium channel (Q12809 whole entry, looked up): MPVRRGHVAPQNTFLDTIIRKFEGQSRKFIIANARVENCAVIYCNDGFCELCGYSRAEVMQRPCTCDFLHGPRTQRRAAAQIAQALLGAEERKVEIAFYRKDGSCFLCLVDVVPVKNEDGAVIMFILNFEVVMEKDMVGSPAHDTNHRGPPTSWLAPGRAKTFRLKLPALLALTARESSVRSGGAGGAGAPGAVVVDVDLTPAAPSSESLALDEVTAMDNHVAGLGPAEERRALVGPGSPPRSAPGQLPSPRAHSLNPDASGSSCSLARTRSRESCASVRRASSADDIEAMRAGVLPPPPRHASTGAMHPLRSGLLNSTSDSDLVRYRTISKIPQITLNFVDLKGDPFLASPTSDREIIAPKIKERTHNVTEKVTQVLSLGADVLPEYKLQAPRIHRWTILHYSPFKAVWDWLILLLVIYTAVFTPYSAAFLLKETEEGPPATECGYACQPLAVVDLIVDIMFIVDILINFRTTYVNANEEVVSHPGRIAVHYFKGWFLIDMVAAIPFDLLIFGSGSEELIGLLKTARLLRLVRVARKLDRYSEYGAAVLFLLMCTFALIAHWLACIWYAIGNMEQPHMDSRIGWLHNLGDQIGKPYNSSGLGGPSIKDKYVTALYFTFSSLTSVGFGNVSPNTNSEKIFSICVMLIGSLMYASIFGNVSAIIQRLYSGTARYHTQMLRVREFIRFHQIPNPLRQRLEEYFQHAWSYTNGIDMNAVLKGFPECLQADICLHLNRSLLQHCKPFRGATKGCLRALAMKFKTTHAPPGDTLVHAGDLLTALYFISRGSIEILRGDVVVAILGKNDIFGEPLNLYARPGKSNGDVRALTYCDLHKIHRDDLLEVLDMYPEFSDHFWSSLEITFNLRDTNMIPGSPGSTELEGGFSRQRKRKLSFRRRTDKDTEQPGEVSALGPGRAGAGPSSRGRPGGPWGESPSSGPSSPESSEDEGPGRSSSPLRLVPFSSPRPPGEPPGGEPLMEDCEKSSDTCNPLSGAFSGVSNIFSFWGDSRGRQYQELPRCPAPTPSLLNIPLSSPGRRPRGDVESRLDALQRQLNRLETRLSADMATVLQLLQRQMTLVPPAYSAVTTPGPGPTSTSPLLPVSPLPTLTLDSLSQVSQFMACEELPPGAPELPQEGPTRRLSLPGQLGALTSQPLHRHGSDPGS
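Further: peak tail current of the secondary pulse compared with the same well before compound.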

Compared with `COc1ccc(-c2cc(CNS(=O)(=O)c3ccc(NC(C)=O)cc3)on2)cc1`, `COc1ccc(CC(=O)Nc2ccc(-c3noc(COc4ccccc4C)n3)cc2)cc1` is lower in “hERG current change (%, negative = inhibition) at 10uM” value: 18.6% for the first, 2.1% for the second.

Going from `COc1ccccc1C(=O)NCCOc1ccc(C)c(C)c1` to `Cc1ccc(C(=O)NCCOc2ccc(Cl)cc2)cc1`, the “hERG current change (%, negative = inhibition) at 10uM” value falls from 18.5% to 1.42%.

Compared with `COc1ccc(Cl)cc1N(CC(=O)NC1CC1)S(=O)(=O)c1ccc(C)c([N+](=O)[O-])c1`, `COc1ccc(OC)c(NC(=O)Nc2cc(C(=O)O)ccc2C)c1` is higher in “hERG current change (%, negative = inhibition) at 10uM” value: 11.9% for the first, 13.1% for the second.

First: COc1ccc(/C=C(\NC(=O)c2ccccc2)C(=O)OCC2CCCN3CCCCC23)cc1OC (centres unmarked)
Second: O=C(NC(=O)c1ccccc1)OCC1CCCN2CCCCC12 (centres unmarked)
The “hERG current change (%, negative = inhibition) at 10uM” value of the first is higher: -40.7% for the first, -56.7% for the second.

Compared with `Cl.O=C(OCC1CCCN2CCCCC12)c1ccc2c(c1)OCO2` (centres unmarked), `Cl.O=C(OC[C@@H]1CCCN2CCCC[C@H]12)c1cc2ccccc2oc1=O` is lower in “hERG current change (%, negative = inhibition) at 10uM” value: -22.8% for the first, -50.1% for the second.

Going from `O=C(Nc1ccc(C(=O)N2CCOCC2)cc1)c1cccc(Br)c1` to `O=C(NCC1CCCO1)c1ccc(NC(=O)c2cccc(Br)c2)cc1` (centres unmarked), the “hERG current change (%, negative = inhibition) at 10uM” value rises from 3.11% to 16.4%.

First: O=C(NC(=O)c1cccc(Cl)c1)OC[C@@H]1CCCN2CCCCC12 (some centres unmarked)
Second: O=C(NC(=O)c1cccc(F)c1)OC[C@@H]1CCCN2CCCC[C@H]12
The “hERG current change (%, negative = inhibition) at 10uM” value of the first is lower: -60.9% for the first, -36.7% for the second.

Compared with `O=C(Nc1ccccc1)OCC1CCCN2CCCCC12` (centres unmarked), `O=C(NS(=O)(=O)Oc1ccc(Cl)cc1)OC[C@@H]1CCCN2CCCC[C@H]12` is higher in “hERG current change (%, negative = inhibition) at 10uM” value: -39.4% for the first, 28.2% for the second.

First: Cl.O=C(Nc1ccc(C(=O)OC[C@@H]2CCCN3CCCC[C@H]23)cc1)c1cccc(Br)c1
Second: CCc1ccc(NC(=O)CN2CCC(C(=O)c3ccc(OC)cc3)CC2)cc1
The “hERG current change (%, negative = inhibition) at 10uM” value of the first is lower: -69.3% for the first, -62.8% for the second.

First: O=C(OC1CCCCC1)c1cc2ccccc2oc1=O
Second: O=C(CSc1cccc[n+]1[O-])c1cc2ccccc2o1
The “hERG current change (%, negative = inhibition) at 10uM” value of the first is lower: -32.6% for the first, -4.46% for the second.

First: CCOC(=O)C(=NCCCN(C)C)NNc1cc(C(F)(F)F)ccc1Cl
Second: N/C(=N\OC(=O)c1cccc(C(F)(F)F)c1)c1cnccn1
The “hERG current change (%, negative = inhibition) at 10uM” value of the first is lower: -18.5% for the first, 16.7% for the second.

Compared with `O=C(NCCCn1ccnc1)c1ccc(Br)c(S(=O)(=O)N2CCOCC2)c1`, `CCOc1ccc(C(=O)Nc2ccccc2N2CCOCC2)cc1` is higher in “hERG current change (%, negative = inhibition) at 10uM” value: -7.41% for the first, -5.52% for the second.

Compared with `COc1ccccc1NC(=O)CN1C(=O)NC(CC(C)C)C1=O` (centres unmarked), `CCOc1ccccc1NC(=O)CN1CCC(C(=O)c2ccc(OC)cc2)CC1` is lower in “hERG current change (%, negative = inhibition) at 10uM” value: 4.37% for the first, -65.9% for the second.

Compared with `O=C(CCC(=O)N1CCCC1)Nc1ccc([N+](=O)[O-])cc1`, `COc1ccc(NC(=O)CN2CCC(C(N)=O)CC2)cc1` is higher in “hERG current change (%, negative = inhibition) at 10uM” value: -1.25% for the first, 2.76% for the second.

Going from `NC(=S)N/N=C/c1ccc(C(F)(F)F)cc1` to `O=C(CNC(=O)c1ccco1)N/N=C/c1ccc(O)c([N+](=O)[O-])c1`, the “hERG current change (%, negative = inhibition) at 10uM” value rises from 11% to 29.1%.

Compared with `COC(=O)c1sccc1NC(=O)c1cc(OC)c(OC)c(OC)c1`, `CCOC(=O)c1c(NC(C)=O)sc2c(OC)c(Br)ccc12` is lower in “hERG current change (%, negative = inhibition) at 10uM” value: 3.09% for the first, 2.16% for the second.

First: O=NN1CCN(c2ccncc2S(=O)(=O)N2CCCCC2)CC1
Second: CC(=O)c1cc(CN2CCC(N3CCC(C(=O)N4CCCC4)CC3)CC2)cs1
The “hERG current change (%, negative = inhibition) at 10uM” value of the first is higher: 10.6% for the first, -2.23% for the second.

Going from `COc1ccc(-c2noc(-c3ccccc3C(=O)NCc3ccco3)n2)cc1` to `COC(=O)c1c(-c2ccccc2)noc1-c1ccccc1`, the “hERG current change (%, negative = inhibition) at 10uM” value falls from 3.2% to 2.19%.

First: CCOc1ccc(-c2nnc(N3CCCCC3)c3ccccc23)cc1
Second: CCOc1ccc(-c2nnc(N3CCOCC3)c3ccccc23)cc1
The “hERG current change (%, negative = inhibition) at 10uM” value of the first is higher: -6.17% for the first, -69.6% for the second.

First: CCN1CCN(c2nnc(-c3ccc(F)cc3)c3ccccc23)CC1
Second: CCN1CCN(c2nnc(-c3ccc(C)cc3)c3ccccc23)CC1
The “hERG current change (%, negative = inhibition) at 10uM” value of the first is higher: -48.4% for the first, -66.5% for the second.

Going from `OCCN1CCN(c2nnc(-c3ccccc3)c3ccccc23)CC1` to `CCN1CCN(c2nnc(-c3ccccc3)c3ccccc23)CC1`, the “hERG current change (%, negative = inhibition) at 10uM” value falls from -23.5% to -36.8%.

Compared with `Cc1ccc(-c2nnc(N3CCCCCC3)c3ccccc23)cc1`, `Cc1ccc(-c2nnc(N3CCN(CCO)CC3)c3ccccc23)cc1` is lower in “hERG current change (%, negative = inhibition) at 10uM” value: 1% for the first, -58.4% for the second.

Going from `COc1ccc(-c2nnc(N3CCOCC3)c3ccccc23)cc1` to `CCOc1ccc(C(=O)C2CCN(CC(=O)Nc3ccccc3N3CCOCC3)CC2)cc1`, the “hERG current change (%, negative = inhibition) at 10uM” value falls from -2.78% to -53.6%.

Compared with `COc1cc(/C=C/C(=O)O)ccc1OCc1ccc([N+](=O)[O-])cc1`, `COc1ccc(/C=C/C(=O)NCCNC(=O)c2ccccc2)cc1OC` is lower in “hERG current change (%, negative = inhibition) at 10uM” value: 21.8% for the first, -8.61% for the second.

First: COC(=O)c1ccc(COc2ccccc2/C=C(\C#N)C(=O)Nc2ccc(C)cc2C)cc1
Second: COc1ccc(NC(=O)CN2CCC(C(=O)c3ccc(C)cc3)CC2)c(OC)c1
The “hERG current change (%, negative = inhibition) at 10uM” value of the first is higher: -11.1% for the first, -29.8% for the second.

First: CCOC(=O)c1c(OCCO)nn(-c2ccc(Cl)cc2)c1N
Second: CCOC(=O)c1c(OCCO)nn(-c2ccccc2)c1N
The “hERG current change (%, negative = inhibition) at 10uM” value of the first is lower: -51.8% for the first, 14.1% for the second.

First: CCOC(=O)c1nn(-c2ccc(Cl)cc2)c(C)cc1=O
Second: CCOC(=O)c1c(NC(C)=O)sc2c(O)cccc12
The “hERG current change (%, negative = inhibition) at 10uM” value of the first is lower: -0.00902% for the first, 2.36% for the second.

Compared with `COc1ccc2[nH]cc(CCNS(=O)(=O)c3ccccc3)c2c1`, `O=C(Cc1cccc2ccccc12)NNC(=O)c1cccs1` is higher in “hERG current change (%, negative = inhibition) at 10uM” value: 11.7% for the first, 15.7% for the second.

First: CCOC(=O)c1c(NC(C)=O)sc2c(OCCN(CC)CC)c(Br)ccc12
Second: CCOC(=O)c1c(NC(C)=O)sc2c(OCC(O)CN(CC)CC)c(Br)ccc12 (centres unmarked)
The “hERG current change (%, negative = inhibition) at 10uM” value of the first is lower: -54.8% for the first, -51.3% for the second.

First: CCOC(=O)c1c(NC(C)=O)sc2c(O)c(Br)ccc12
Second: CCOC(=O)c1c(NC(C)=O)sc2c(OCC(O)CNC(C)(C)C)c(Br)ccc12 (centres unmarked)
The “hERG current change (%, negative = inhibition) at 10uM” value of the first is higher: 6.88% for the first, -11.8% for the second.

First: Cn1c(=NC(=O)COc2ccccc2)sc2ccccc21
Second: COc1ccc(C(=O)C2CCN(CC(=O)Nc3ccccc3F)CC2)cc1
The “hERG current change (%, negative = inhibition) at 10uM” value of the first is higher: -8.07% for the first, -17.2% for the second.

Going from `Cc1ccc(N2C(=O)CC(Nc3cccc4ccccc34)C2=O)cc1` (centres unmarked) to `COc1ccc(C(=O)C2CCN(CC(=O)Nc3ccc(C)cc3)CC2)cc1`, the “hERG current change (%, negative = inhibition) at 10uM” value falls from 27.6% to -53.4%.

Compared with `CC(C)=CCCC(C)CN1CCC(N2CCC(C(=O)N3CCOCC3)CC2)CC1` (centres unmarked), `CC(C)=CCCC(C)CN1CCC(N2CCC(C(=O)N3CCCC3)CC2)CC1` (centres unmarked) is lower in “hERG current change (%, negative = inhibition) at 10uM” value: -60.4% for the first, -74.8% for the second.

Compared with `CC(C)/C=C/C(=O)N1CCC(N2CCC(C(=O)N3CCOCC3)CC2)CC1`, `CC(C)=CC(=O)N1CCC(N2CCC(C(=O)N3CCOCC3)CC2)CC1` is higher in “hERG current change (%, negative = inhibition) at 10uM” value: 11% for the first, 28.3% for the second.

First: CC(C)=CCCC(C)CN1CCC(O)CC1 (centres unmarked)
Second: CC1CCN(CC(=O)Nc2nccs2)CC1
The “hERG current change (%, negative = inhibition) at 10uM” value of the first is lower: -2.96% for the first, 13.6% for the second.

First: Cl.Nc1ncnc2nc[nH]c12
Second: Nc1ncnc2c1ncn2C1OC(CO)C(O)C1O (centres unmarked)
The “hERG current change (%, negative = inhibition) at 10uM” value of the first is lower: 4.95% for the first, 35.7% for the second.

Going from `CCC1CCCCN1CCNC(=O)CNS(=O)(=O)c1ccc2nc(C)sc2c1` (centres unmarked) to `Cc1[nH]c(C)c(S(=O)(=O)Nc2ccccc2Cl)c1C(=O)N1CCCC1`, the “hERG current change (%, negative = inhibition) at 10uM” value rises from 10.5% to 15.7%.

First: O=C(Nc1nnc(C2CC2)s1)C1=NN(C2CCS(=O)(=O)C2)C(=O)CC1 (centres unmarked)
Second: NC(=O)C1CCN(CC(=O)Nc2nccs2)CC1
The “hERG current change (%, negative = inhibition) at 10uM” value of the first is lower: 0.219% for the first, 10.9% for the second.

Compared with `CCN(CC)c1ccc(N=Cc2c(O)n(-c3ccc(Cl)cc3)c(=O)[nH]c2=O)cc1`, `Cc1ccc(C(=O)C2CCN(CC(=O)Nc3ccc(N(C)C)cc3)CC2)cc1` is lower in “hERG current change (%, negative = inhibition) at 10uM” value: 14.5% for the first, -36.4% for the second.

Compared with `Cc1ccc(C(=O)CCC(=O)Nc2cccnc2)cc1C`, `Cc1cc(C)cc(NC(=O)CN2CCC(C(=O)c3ccccc3)CC2)c1` is lower in “hERG current change (%, negative = inhibition) at 10uM” value: 12.4% for the first, -48.6% for the second.

First: CCOc1ccccc1NC(=O)CN1CCC(C(=O)c2ccc(F)cc2)CC1
Second: CCOc1ccc(C(=O)C2CCN(CC(=O)Nc3nccs3)CC2)cc1
The “hERG current change (%, negative = inhibition) at 10uM” value of the first is higher: -20.9% for the first, -68.3% for the second.

Compared with `NC(=O)C1CCN(CC(=O)Nc2ccccc2N2CCOCC2)CC1`, `COc1ccc(OC)c(NC(=O)CN2CCC(C(=O)c3ccc(C)cc3)CC2)c1` is lower in “hERG current change (%, negative = inhibition) at 10uM” value: 3.15% for the first, -17.7% for the second.

Going from `COC(=O)CSc1ncnc2c(C)csc12` to `COc1ccc(NC(=O)CN2CCC(C)CC2)cc1`, the “hERG current change (%, negative = inhibition) at 10uM” value falls from 3.11% to -4.51%.

Going from `CN(C)c1ccc(-c2nnc(-c3cccnc3)o2)cc1` to `CC(=O)N1CCN(c2ccc(NC(=O)c3cccc(Cl)c3Cl)cc2)CC1`, the “hERG current change (%, negative = inhibition) at 10uM” value falls from 7.04% to -8.8%.

Going from `COC(=O)c1[nH]c(C)c(/C(O)=C2\C(=O)C(=O)N(CCN(C)C)C2c2ccccc2OC)c1C` (centres unmarked) to `COc1ccc(C(=O)C2CCN(CC(=O)Nc3cc(C)cc(C)c3)CC2)cc1`, the “hERG current change (%, negative = inhibition) at 10uM” value falls from 15.3% to -65.2%.

First: Cc1cccc(CC(=O)Nc2c3c(nn2-c2cccc(Cl)c2)CS(=O)C3)c1 (centres unmarked)
Second: O=C(Cc1ccsc1)NNC(=O)c1ccccc1O
The “hERG current change (%, negative = inhibition) at 10uM” value of the first is lower: 6.32% for the first, 7.87% for the second.
